# Compounds with a hit are over-represented: about 2.8% of the library has one in this group of screens.
# HSV replic up – enhancers of HSV replication in host cells, fold increase, host cell viability. 0.005% of 220,000 active. maximum fold increase. HSV replication augmentation in cells; in the data active means maximum fold increase above about 1.5; tested in PC3 cells
# Wee1 stabilizer – Wee1 degradation inhibitors, primary screen, cell-based, HeLa, Wee1K328M-luciferase, luminescence | 1.2% of 220,000 active | HeLa Luc-Wee1K328M stability; 100% = proteasome inhibitor MG132 effect | AID 1321, 2008 | reporter increase, % at 5 µM;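 active means activation above the mean of all tested compounds plus 3 SD, set per screening run, cut at about 8.8% in these data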;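 further: cells exposed to compound for 20 h before luminescence read; 0% = DMSO alone and 100% = MG132 at 30 µM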
# Furin inhibitor – human furin inhibitors, primary screen, biochemical, fluorescence intensity; AID 463115, 2010; inhibition, % at 20 µM or 30 µM; purified furin, fluorogenic substrate cleavage; 0.061% of 220,000 active; P09958; in the data active means inhibition above about 25%
# EP2 mod – EP2 receptor modulators, cAMP readout, primary screen, cell-based, HTRF cAMP, PGE2 stimulation. EP2-expressing cells, cAMP HTRF FRET, PGE2 co-stimulation. 0.83% of 260,000 active. induction, % at 25 µM. Prostaglandin E2 receptor EP2 subtype (Homo sapiens), P43116;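 active means compounds whose cAMP rise, as percent of the full-agonist control response, exceeds 60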;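 further: rat C6 glioma line stably carrying human EP2 under a CMV promoter; the protocol text gives 20 µM as final concentration; 100% = response of wells given 1 µM PGE2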
# NCF1 inh – p47phox/p22phox peptide binding inhibitors, primary screen, biochemical, uHTS, NADPH oxidase regulatory subunit; Neutrophil cytosol factor 1 (Homo sapiens), P14598; fluorescence polarization, 2 h; inhibition, % at 24.7 µM; 0.53% of 220,000 active; AID 1274, 2008;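 active means inhibition above about 30%, limit read from the data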;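 further: 0% = p47phox with labelled peptide and 100% = labelled peptide alone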
# Target sequence (P14598 whole entry, looked up): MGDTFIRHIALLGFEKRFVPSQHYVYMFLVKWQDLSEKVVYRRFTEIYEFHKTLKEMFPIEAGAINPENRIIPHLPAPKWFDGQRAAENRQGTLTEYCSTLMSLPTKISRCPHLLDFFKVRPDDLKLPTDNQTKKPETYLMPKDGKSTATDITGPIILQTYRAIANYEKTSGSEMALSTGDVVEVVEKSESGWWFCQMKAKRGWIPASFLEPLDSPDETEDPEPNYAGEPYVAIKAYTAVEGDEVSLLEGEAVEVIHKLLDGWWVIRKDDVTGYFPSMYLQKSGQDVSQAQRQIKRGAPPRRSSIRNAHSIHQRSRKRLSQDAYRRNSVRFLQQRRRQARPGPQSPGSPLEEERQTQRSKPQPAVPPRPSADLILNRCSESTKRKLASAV
# EP2 antag – human EP2 receptor antagonists, primary screen, TR-FRET cAMP, C6 glioma cells; Prostaglandin E2 receptor EP2 subtype (Homo sapiens), P43116; C6 glioma cells expressing human EP2; cells stimulated with saturating PGE2; inhibition, % at 25 µM; 0.52% of 260,000 active;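 active means percent inhibition above 40 after rounding to a whole number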;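 further: rat C6 glioma host cells with rolipram phosphodiesterase inhibitor present; the protocol text gives 20 µM as final concentration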
# Wee1 stab conf – Wee1 degradation inhibitors, confirmation, cell-based, HeLa, Wee1K328M-luciferase, luminescence, triplicate. shares compounds with Wee1 stabilizer. HeLa Luc-Wee1K328M degradation; vehicle 0%, proteasome-blocked wells 100%. 4% of 1,100 active. activation, % at 5 µM; in the data active means activation above about 8.9%
# * marks the source's active call; other numbers are inactive results; i = inactive; . = no result given.
SMILES,HSV replic up,Wee1 stabilizer,Furin inhibitor,EP2 mod,NCF1 inh,EP2 antag,Wee1 stab conf
CCSc1nc2c(c(=O)n(C)c(=O)n2C)n1Cc1cccc(C)c1,.,.,.,30.1,.,7.3,.
COc1ccc(NC(=S)Nc2ccccc2OC)c(OC)c1,i,0.9,-31.4,-19.2,-3.9,5.6,.
CCOC(=O)CSc1nc2cc(C(F)(F)F)cnc2n1C,i,10.9*,-28.8,11.3,-2.9,9.5,1.8
COc1ccc(CCNC(=O)CSc2nc(C3CC3)nc3sc4c(c23)CCCC4)cc1OC,.,.,.,19.8,.,6.7,.
Cc1cccc2cc(C(c3nnnn3CC3CCCO3)N3CCN(C)CC3)c(=O)[nH]c12 (centres undefined),.,.,.,-8.5,.,7.6,.
c1ccc2[nH]c(NN=C3CCCCCC3)nc2c1,i,17.3*,-20.0,-38.5,-31.1,11.6,3.0
CCOC(=O)c1sc(NC(=O)CNC(=O)Cn2cnc3sc(C)c(C)c3c2=O)nc1C,i,11.1*,-21.0,4.9,-7.6,13.5,-2.1
CCN1CCN(C(=O)/C(C#N)=C/c2ccc(OC(F)F)cc2)CC1,i,-0.8,1.7,-10.6,4.6,9.0,.
CC1CCc2cc(F)ccc2N1C(=O)CSc1nnc(-c2ccccc2O)n1CC1CCCO1 (centres undefined),.,.,.,-15.5,.,1.9,.
Cc1ccc(S(=O)(=O)c2ccc(C)cc2)cc1,.,-2.8,-16.7,9.1,-0.1,12.5,.
CCC(CC)NC(=O)c1c(-c2ccccc2)noc1C,.,.,.,-15.2,.,7.9,.
O=C(NCc1ccco1)/C(=C\c1ccco1)NC(=O)c1cccs1,i,30.4*,-9.6,14.5,-8.0,2.5,3.9
COc1ccc(C2=C/C(=C/c3cccc(OC)c3OC)C(=O)O2)cc1OC,.,.,.,-80.5,.,9.3,.
CC(C1CC1)N(Cc1ccccc1)C(=O)NC(=O)c1ccc(F)cc1 (centres undefined),i,34.0*,-24.1,1.8,-4.6,4.3,-0.5
CCc1nc2ccccc2n1CC(=O)N1CCCC(c2nc(-c3cccnc3)n[nH]2)C1 (centres undefined),.,.,.,0.5,.,.,.
CC1CCCCC1NC(=O)COC(=O)c1c2c(nc3ccccc13)/C(=C/c1ccco1)CC2 (centres undefined),i,11.3*,-6.3,17.2,-4.6,4.3,-0.5
COc1ccc2cc(C#N)c(SCC(=O)N3CCCC(C)C3)nc2c1 (centres undefined),.,.,.,-22.6,.,5.2,.
N#Cc1cnc(SCCc2ccccc2)nc1N,i,27.7*,12.9,-6.5,-16.1,10.7,2.3
COc1ccc(CCNC(=O)CSc2nc(C)nc3sc4c(c23)CCC(C)C4)cc1OC (centres undefined),.,.,.,33.2,.,9.9,.
CN(C)C(CNS(=O)(=O)c1ccc2c(c1)oc(=O)n2C)c1ccccc1Cl (centres undefined),.,.,.,-52.8,.,4.6,.
COc1cc(C(=O)NCC(=O)OCC(=O)c2ccc[nH]2)cc(OC)c1OC,i,14.1*,-7.9,2.1,-10.8,9.9,-0.5
COc1ccc(NC(=O)CSc2nnnn2C)c(OC)c1,.,.,.,1.0,.,20.3,.
O=C(/C=C/c1ccccc1)Nc1ccc(Cl)cn1,i,11.4*,-19.0,5.0,-13.6,4.1,9.0*
COC(=O)/C=C/c1ccc(OC(=O)OC)c(OC(=O)OC)c1,i,12.2*,-14.7,34.2,-11.6,2.7,0.8
Cc1ccc(-c2csc(Nc3ccc(N)cc3)n2)cc1,.,.,.,-134.4,.,17.5,.
SMILES,HSV replic up,Wee1 stabilizer,Furin inhibitor,EP2 mod,NCF1 inh,EP2 antag,Wee1 stab conf
O=C(NCc1ccco1)c1ccc(Cn2c(=O)c3ccccc3n(Cc3ccc(Cl)cc3)c2=O)cc1,i,-0.7,-9.4,21.4,-0.1,12.7,.
COc1ccc(CCC(=O)N(C)CC(=O)Nc2cc(C)ccc2C)cc1,i,17.4*,-24.0,2.8,-11.1,6.0,1.2
CNc1nc(-c2ccc3c(c2)CCN3C(=O)c2ccccc2F)cs1,i,11.3*,-19.4,-25.3,5.4,5.1,6.9
Cc1ccc(S(=O)(=O)N(C)CCCC(=O)NC(C)(C)C)cc1,i,12.0*,-23.8,21.3,4.3,13.8,-0.9
COc1ccccc1OCC(=O)NCc1nc(-c2ccccc2)no1,i,1.0,-3.6,-2.2,-7.7,5.9,.
O=C(Nc1ccc(N2CCOCC2)c([N+](=O)[O-])c1)c1ccco1,i,10.9*,3.2,-29.6,-2.6,9.1,1.3
CCCc1cc(=O)n2[nH]c(-c3ccc(C)cc3)cc2n1,i,13.0*,-17.3,-9.2,12.0,11.3,4.5
O=C(c1ccc(S(=O)(=O)NCC2CCCO2)cc1)N1CCN(c2ccccc2F)CC1 (centres undefined),i,26.2*,-16.0,-15.5,-5.6,5.8,1.3
O=C(CN1C(=O)NC2(CCOc3ccccc32)C1=O)Nc1ccc(F)c(F)c1F (centres undefined),i,2.6,-9.9,-17.7,-10.3,6.0,.
N#C/C(=C\c1ccc(OC(F)F)cc1)C(=O)N1CCCCC1,i,14.8*,-26.6,-18.6,-11.8,8.2,0.3
Cc1cc(NC(=O)CSc2nnc(C3COc4ccccc4O3)n2C)no1 (centres undefined),i,21.5*,-7.9,-31.9,7.8,5.8,-2.9
CC(C)c1nnc(SCC(=O)NCc2ccc3c(c2)OCO3)n1C,i,11.9*,-7.4,24.5,-5.2,5.9,-0.5
COc1cc(/C=N/Nc2ccc(S(N)(=O)=O)cc2[N+](=O)[O-])cc(OC)c1O,i,10.9*,-8.7,-41.9,-2.5,22.2,-1.2
CC(=O)c1cccc(N(C(=O)CNC(=O)c2ccco2)C(C(=O)NCc2ccco2)c2ccccc2)c1 (centres undefined),i,18.5*,-25.1,9.7,-1.3,6.0,-2.8
O=C(Nc1cccc(Cl)c1)Nc1ccc(Br)cc1F,i,12.9*,-14.0,-53.6,-12.9,8.4,-1.0
N#CC(C#N)=C1C=CC=CN1/C(=C\c1ccco1)C(=O)c1ccccc1,i,7.1,0.2,-86.7,-7.2,16.0,.
CCc1nn(CC(=O)C(C)(C)C)c(=O)c2cc3ccsc3n12,.,.,.,-75.0,.,.,.
CCN(/C=N/c1sc2c(c1C#N)CCCCC2)CC,i,13.1*,-9.3,-1.0,-15.9,7.4,4.3
COc1cccc(C2=NOC(C(=O)N3CCN(c4ccccc4)CC3)C2)c1OC (centres undefined),i,31.1*,-8.7,-26.8,-5.5,11.9,3.1

# Bioassay records deposited in PubChem BioAssay by several laboratories.
